Source: PubChem BioAssay AID1159580 (chemical genetic matrix, 2015)
About 2,000 (36%) of roughly 5,500 compounds were called active. Not shown: some 18% with an inconclusive outcome. No stated cut-off is given here; in the data, active means normalized growth mostly below about 0.91 (no sharp cut-off); inconclusive means no clear call, values can overlap the other calls; inactive means mostly above about 0.92. The list shows a part of the results.

Assay: chemical genetic growth profiling, strain panel (AID 1159580);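 further: tested at 20 µM; growth read once vehicle control cultures reached saturation at 30 °C; 1 = growth at the plate median or of vehicle wells; lower values mean less growth of the strain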
Details: growth OD

Measured: normalized growth

Nc1nccs1
active: S. cerevisiae deletion strains, locus YER155C, strain BEM2 (second series), hits give low values 0.841 | S. cerevisiae deletion strains, locus YOR270C, strain vph1, hits give low values 0.638
inactive: S. cerevisiae deletion strains, locus YAL021C, strain ccr4, hits give low values 0.994 | S. cerevisiae deletion strains, locus YAL026C, strain drs2, hits give low values 0.993 | S. cerevisiae deletion strains, locus YAL030W, strain snc1, hits give low values 0.995 | S. cerevisiae deletion strains, locus YBL061C, strain skt5, hits give low values 0.995 | S. cerevisiae deletion strains, locus YBR009C, strain hhf1, hits give low values 0.987 | S. cerevisiae deletion strains, locus YBR021W, strain FUR4, hits give low values 1.03 | S. cerevisiae deletion strains, locus YBR023C, strain chs3, hits give low values 0.991 | S. cerevisiae deletion strains, locus YBR171W, strain sec66, hits give low values 0.975 | S. cerevisiae deletion strains, locus YBR229C, strain ROT2, hits give low values 0.949 | S. cerevisiae deletion strains, locus YBR231C, strain swc5, hits give low values 0.973 | S. cerevisiae deletion strains, locus YBR279W, strain paf1, hits give low values 1 | S. cerevisiae deletion strains, locus YCL011C, strain gbp2, hits give low values 1.02 | S. cerevisiae deletion strains, locus YCL016C, strain dcc1, hits give low values 0.989 | S. cerevisiae deletion strains, locus YCL029C, strain bik1, hits give low values 0.98 | S. cerevisiae deletion strains, locus YCL061C, strain MRC1, hits give low values 0.978 | S. cerevisiae deletion strains, locus YCL069W, strain vba3, hits give low values 0.988 | S. cerevisiae deletion strains, locus YCR088W, strain abp1, hits give low values 0.992 | S. cerevisiae deletion strains, locus YDL005C, strain med2, hits give low values 0.985 | S. cerevisiae deletion strains, locus YDL035C, strain GPR1, hits give low values 1.01 | S. cerevisiae deletion strains, locus YDL040C, strain nat1, hits give low values 0.986 | S. cerevisiae deletion strains, locus YDL074C, strain BRE1, hits give low values 0.96 | S. cerevisiae deletion strains, locus YDL101C, strain DUN1, hits give low values 0.974 | S. cerevisiae deletion strains, locus YDL134C, strain PPH21, hits give low values 0.983 | S. cerevisiae deletion strains, locus YDL185W, strain tfp1, hits give low values 0.984 | S. cerevisiae deletion strains, locus YDL192W, strain arf1, hits give low values 0.983 | S. cerevisiae deletion strains, locus YDR001C, strain nth1, hits give low values 1 | S. cerevisiae deletion strains, locus YDR069C, strain doa4, hits give low values 0.95 | S. cerevisiae deletion strains, locus YDR101C, strain arx1, hits give low values 0.941 | S. cerevisiae deletion strains, locus YDR137W, strain rgp1, hits give low values 0.998 | S. cerevisiae deletion strains, locus YDR159W, strain sac3, hits give low values 0.953 | S. cerevisiae deletion strains, locus YDR162C, strain NBP2, hits give low values 0.996 | S. cerevisiae deletion strains, locus YDR195W, strain ref2 0.958 | S. cerevisiae deletion strains, locus YDR297W, strain sur2, hits give low values 0.997 | S. cerevisiae deletion strains, locus YDR318W, strain mcm21, hits give low values 0.989 | S. cerevisiae deletion strains, locus YDR334W, strain swr1, hits give low values 0.997 | S. cerevisiae deletion strains, locus YDR335W, strain msn5, hits give low values 0.978 | S. cerevisiae deletion strains, locus YDR388W, hits give low values 0.991 | S. cerevisiae deletion strains, locus YDR392W, strain spt3, hits give low values 0.945 | S. cerevisiae deletion strains, locus YDR502C, strain sam2, hits give low values 0.983 | S. cerevisiae deletion strains, locus YEL003W, strain gim4, hits give low values 0.997 | S. cerevisiae deletion strains, locus YEL037C, strain rad23, hits give low values 0.987 | S. cerevisiae deletion strains, locus YEL061C, strain CIN8 (second series), hits give low values 0.991 | S. cerevisiae deletion strains, locus YEL061C, strain CIN8, hits give low values 0.984 | S. cerevisiae deletion strains, locus YER015W, strain faa2, hits give low values 0.991 | S. cerevisiae deletion strains, locus YER016W, strain bim1, hits give low values 1.01 | S. cerevisiae deletion strains, locus YER110C, hits give low values 0.986 | S. cerevisiae deletion strains, locus YER111C, strain swi4, hits give low values 0.986 | S. cerevisiae deletion strains, locus YER155C, strain BEM2, hits give low values 1 | S. cerevisiae deletion strains, locus YER167W, strain BCK2, hits give low values 0.995 | S. cerevisiae deletion strains, locus YFR010W, strain ubp6, hits give low values 0.991 | S. cerevisiae deletion strains, locus YGL078C, strain dbp3, hits give low values 1.01 | S. cerevisiae deletion strains, locus YGL086W, strain mad1, hits give low values 0.953 | S. cerevisiae deletion strains, locus YGL167C, strain pmr1, hits give low values 0.981 | S. cerevisiae deletion strains, locus YGL173C, strain kem1, hits give low values 0.99 | S. cerevisiae deletion strains, locus YGL227W, strain vid30, hits give low values 0.991 | S. cerevisiae deletion strains, locus YGL240W, strain doc1, hits give low values 0.96 | S. cerevisiae deletion strains, locus YGL248W, strain PDE1, hits give low values 0.974 | S. cerevisiae deletion strains, locus YGL253W, strain hxk2, hits give low values 1.01 | S. cerevisiae deletion strains, locus YGR135W, strain pre9, hits give low values 1.06 | S. cerevisiae deletion strains, locus YGR229C, strain SMI1, hits give low values 1.01 | S. cerevisiae deletion strains, locus YGR252W, strain gcn5, hits give low values 1.09 | S. cerevisiae deletion strains, locus YHR013C, strain ard1, hits give low values 1.02 | S. cerevisiae deletion strains, locus YHR027C, strain rpn1, hits give low values 0.994 | S. cerevisiae deletion strains, locus YHR030C, strain SLT2, hits give low values 1 | S. cerevisiae deletion strains, locus YHR079C, strain IRE1 (second series), hits give low values 0.989 | S. cerevisiae deletion strains, locus YHR094C, strain hxt1, hits give low values 0.984 | S. cerevisiae deletion strains, locus YHR129C, strain ARP1, hits give low values 0.987 | S. cerevisiae deletion strains, locus YHR142W, strain chs7, hits give low values 1.02 | S. cerevisiae deletion strains, locus YHR200W, strain rpn10, hits give low values 0.984 | S. cerevisiae deletion strains, locus YIL066C, strain RNR3, hits give low values 0.953 | S. cerevisiae deletion strains, locus YIL073C, strain SPO22, hits give low values 1.04 | S. cerevisiae deletion strains, locus YIL125W, strain kgd1, hits give low values 0.989 | S. cerevisiae deletion strains, locus YIR030C, strain dcg1, hits give low values 0.988 | S. cerevisiae deletion strains, locus YJL092W, strain hpr5, hits give low values 0.969 | S. cerevisiae deletion strains, locus YJL095W, strain BCK1 (second series), hits give low values 0.998 | S. cerevisiae deletion strains, locus YJL095W, strain BCK1, hits give low values 0.934 | S. cerevisiae deletion strains, locus YJL115W, strain asf1, hits give low values 0.998 | S. cerevisiae deletion strains, locus YJL129C, strain trk1, hits give low values 0.978 | S. cerevisiae deletion strains, locus YJL134W, strain LCB3, hits give low values 0.99 | S. cerevisiae deletion strains, locus YJL154C, strain vps35, hits give low values 0.993 | S. cerevisiae deletion strains, locus YJL164C, strain tpk1, hits give low values 0.997 | S. cerevisiae deletion strains, locus YJL166W, strain qcr8, hits give low values 0.961 | S. cerevisiae deletion strains, locus YJL168C, strain set2, hits give low values 0.988 | S. cerevisiae deletion strains, locus YJL187C, strain SWE1 (second series), hits give low values 0.947 | S. cerevisiae deletion strains, locus YJL187C, strain SWE1, hits give low values 0.998 | S. cerevisiae deletion strains, locus YJR043C, strain POL32, hits give low values 0.985 | S. cerevisiae deletion strains, locus YKL009W, strain mrt4, hits give low values 0.985 | S. cerevisiae deletion strains, locus YKL068W, hits give low values 0.981 | S. cerevisiae deletion strains, locus YKL085W, strain MDH1 (second series), hits give low values 0.981 | S. cerevisiae deletion strains, locus YKL085W, strain MDH1, hits give low values 0.981 | S. cerevisiae deletion strains, locus YKL160W, strain elf1, hits give low values 0.98 | S. cerevisiae deletion strains, locus YKL190W, strain CNB1, hits give low values 0.992 | S. cerevisiae deletion strains, locus YKR001C, strain vps1, hits give low values 0.985 | S. cerevisiae deletion strains, locus YKR026C, strain gcn3, hits give low values 0.995 | S. cerevisiae deletion strains, locus YKR091W, strain srl3, hits give low values 0.998 | S. cerevisiae deletion strains, locus YLL001W, strain dnm1, hits give low values 0.947 | S. cerevisiae deletion strains, locus YLL026W, hits give low values 0.993 | S. cerevisiae deletion strains, locus YLL041C, strain sdh2, hits give low values 0.991 | S. cerevisiae deletion strains, locus YLR027C, strain aat2, hits give low values 0.988 | S. cerevisiae deletion strains, locus YLR039C, strain RIC1, hits give low values 0.929 | S. cerevisiae deletion strains, locus YLR058C, strain SHM2, hits give low values 0.974 | S. cerevisiae deletion strains, locus YLR102C, strain apc9, hits give low values 0.996 | S. cerevisiae deletion strains, locus YLR221C, strain rsa3, hits give low values 0.992 | S. cerevisiae deletion strains, locus YLR258W, strain gsy2, hits give low values 1 | S. cerevisiae deletion strains, locus YLR262C, strain YPT6 (second series), hits give low values 0.939 | S. cerevisiae deletion strains, locus YLR262C, strain YPT6, hits give low values 0.929 | S. cerevisiae deletion strains, locus YLR268W, strain sec22, hits give low values 0.968 | S. cerevisiae deletion strains, locus YLR320W, strain mms22, hits give low values 1 | S. cerevisiae deletion strains, locus YLR330W, strain CHS5, hits give low values 0.993 | S. cerevisiae deletion strains, locus YLR342W, strain FKS1 (second series), hits give low values 1.03 | S. cerevisiae deletion strains, locus YLR342W, strain FKS1, hits give low values 0.975 | S. cerevisiae deletion strains, locus YLR357W, strain rsc2, hits give low values 0.945 | S. cerevisiae deletion strains, locus YLR370C, strain arc18, hits give low values 0.991 | S. cerevisiae deletion strains, locus YLR371W, strain rom2, hits give low values 0.999 | S. cerevisiae deletion strains, locus YLR384C, strain iki3, hits give low values 0.976 | S. cerevisiae deletion strains, locus YLR418C, strain cdc73, hits give low values 1.03 | S. cerevisiae deletion strains, locus YML016C, strain PPZ1, hits give low values 0.984 | S. cerevisiae deletion strains, locus YML032C, strain rad52, hits give low values 0.984 | S. cerevisiae deletion strains, locus YML120C, strain ndi1, hits give low values 0.99 | S. cerevisiae deletion strains, locus YML124C, strain tub3, hits give low values 0.985 | S. cerevisiae deletion strains, locus YMR058W, strain fet3, hits give low values 0.988 | S. cerevisiae deletion strains, locus YMR078C, strain ctf18, hits give low values 0.979 | S. cerevisiae deletion strains, locus YMR125W, strain sto1, hits give low values 0.988 | S. cerevisiae deletion strains, locus YMR129W, hits give low values 0.996 | S. cerevisiae deletion strains, locus YMR205C, strain PFK2, hits give low values 0.983 | S. cerevisiae deletion strains, locus YMR223W, strain ubp8, hits give low values 1.04 | S. cerevisiae deletion strains, locus YMR231W, strain pep5, hits give low values 0.99 | S. cerevisiae deletion strains, locus YMR307W, strain GAS1, hits give low values 1.07 | S. cerevisiae deletion strains, locus YNL067W, strain RPL9B, hits give low values 0.954 | S. cerevisiae deletion strains, locus YNL071W, strain lat1, hits give low values 1 | S. cerevisiae deletion strains, locus YNL128W, strain TEP1, hits give low values 1.01 | S. cerevisiae deletion strains, locus YNL209W, strain ssb2, hits give low values 0.991 | S. cerevisiae deletion strains, locus YNL233W, strain BNI4, hits give low values 0.96 | S. cerevisiae deletion strains, locus YNL248C, strain rpa49, hits give low values 1.02 | S. cerevisiae deletion strains, locus YNL250W, strain rad50, hits give low values 0.989 | S. cerevisiae deletion strains, locus YNL271C, strain bni1, hits give low values 0.978 | S. cerevisiae deletion strains, locus YNL298W, strain CLA4, hits give low values 0.999 | S. cerevisiae deletion strains, locus YNL307C, strain MCK1, hits give low values 0.988 | S. cerevisiae deletion strains, locus YNL322C, strain KRE1 (second series), hits give low values 0.985 | S. cerevisiae deletion strains, locus YNR049C, strain mso1, hits give low values 0.987 | S. cerevisiae deletion strains, locus YNR052C, strain pop2, hits give low values 0.998 | S. cerevisiae deletion strains, locus YOL006C, strain TOP1, hits give low values 0.899 | S. cerevisiae deletion strains, locus YOL012C, strain htz1 0.795 | S. cerevisiae deletion strains, locus YOL147C, strain pex11, hits give low values 0.993 | S. cerevisiae deletion strains, locus YOR001W, strain rrp6, hits give low values 0.983 | S. cerevisiae deletion strains, locus YOR061W, strain CKA2, hits give low values 0.958 | S. cerevisiae deletion strains, locus YOR069W, strain VPS5, hits give low values 0.99 | S. cerevisiae deletion strains, locus YOR070C, strain gyp1, hits give low values 0.999 | S. cerevisiae deletion strains, locus YOR080W, strain dia2, hits give low values 0.977 | S. cerevisiae deletion strains, locus YOR083W, strain WHI5, hits give low values 0.971 | S. cerevisiae deletion strains, locus YOR106W, strain vam3, hits give low values 0.955 | S. cerevisiae deletion strains, locus YOR136W, strain idh2, hits give low values 0.988 | S. cerevisiae deletion strains, locus YOR144C, strain elg1, hits give low values 0.992 | S. cerevisiae deletion strains, locus YOR184W, strain ser1, hits give low values 0.914 | S. cerevisiae deletion strains, locus YOR265W, strain rbl2, hits give low values 0.997 | S. cerevisiae deletion strains, locus YOR290C, strain snf2, hits give low values 0.945 | S. cerevisiae deletion strains, locus YOR316C, strain cot1, hits give low values 0.979 | S. cerevisiae deletion strains, locus YPL051W, strain arl3, hits give low values 0.965 | S. cerevisiae deletion strains, locus YPL078C, strain atp4, hits give low values 0.969 | S. cerevisiae deletion strains, locus YPL106C, strain sse1, hits give low values 0.958 | S. cerevisiae deletion strains, locus YPL240C, strain hsp82, hits give low values 0.994 | S. cerevisiae deletion strains, locus YPR119W, strain clb2, hits give low values 0.988 | S. cerevisiae deletion strains, locus YPR141C, strain kar3, hits give low values 0.973 | S. cerevisiae deletion strains, locus YPR163C, strain tif3, hits give low values 0.985 | S. cerevisiae deletion strains, locus YPR167C, strain met16, hits give low values 0.993 | S. cerevisiae deletion strains, strain wtn01, hits give low values 1.01 | S. cerevisiae strains, strain wild type, hits give low values 0.984
